Source: PubChem BioAssay
For some of these results: Measured potencies and affinities stand elsewhere. Activity calls are given as the source filed them.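 The calls were made as follows, unless noted: active = hit in primary screen, with calcium signal over 5 SD above buffer well mean in both duplicates; inactive = the rest.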

Experiments:
[1] = tested on: TRPC4 beta (transient receptor potential cation channel C4), mouse; experiment: activators of mouse TRPC4 channel, confirmation, cell-based, Fluo4 calcium, HEK293 TRPC4beta/mu-opioid, duplicates, 10 µM (AID 2426;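 active = fluorescence ratio normalized to control raised more than 50% in primary screen plus both repeat runs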;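 as to activation: percent rise of integrated ratio over buffer wells lacking compound which define 0%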); settings: Fluo4 calcium fluorescence, at 10 µM; active compounds read high
[2] = tested on: transient receptor potential cation channel C4 beta (TRPC4), mouse; experiment: activators of mouse TRPC4 channel, confirmation, cell-based, second round, Fluo4, HEK293 TRPC4beta/mu-opioid, 1 µM (AID 2461;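 active = primary screen active and over 50% activation in each of two duplicate runs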;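 as to activation: 0% = wells without test compound as baseline of integrated fluorescence ratio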); settings: Fluo4 calcium fluorescence, at 1 µM; active compounds read high
[3] = tested on: TRPC4 (transient receptor potential cation channel C4 beta), mouse; experiment: positive allosteric modulators of mouse TRPC4, confirmation, cell-based, second round, Fluo-4, HEK293 TRPC4beta/mu-opioid, 1 µM (AID 2554;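 active = primary screen hit whose fluorescence ratio, in both repeats, exceeds the weak agonist control mean by 3 SD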); settings: DAMGO EC20, Fluo-4 calcium flux, at 1 µM; active compounds read high
[4] = tested on: TRPC4 beta (transient receptor potential cation channel C4), mouse; experiment: positive allosteric modulators of mouse TRPC4, confirmation, cell-based, Fluo-4, HEK293 TRPC4beta/mu-opioid (AID 2555;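 active = primary screen hit whose calcium fluorescence ratio, in both repeats, exceeds the weak agonist control mean by 3 SD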); settings: DAMGO EC20, Fluo-4 calcium flux, at 10 µM; active compounds read high
[5] = target: Short transient receptor potential channel 4 (Mus musculus) (UniProt Q9QUQ5); experiment: inhibitors of mouse TRPC4 channel, confirmation, cell-based, Fluo4, HEK293 TRPC4beta/mu-opioid (AID 2636;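 active = calcium signal cut by more than 3 SD below the full-agonist control yet still positive, in both repeats and the earlier primary screen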); settings: DAMGO, Fluo4 calcium flux, at 10 µM; active compounds read high
Short transient receptor potential channel 4 (Mus musculus), sequence (Q9QUQ5 whole entry, looked up): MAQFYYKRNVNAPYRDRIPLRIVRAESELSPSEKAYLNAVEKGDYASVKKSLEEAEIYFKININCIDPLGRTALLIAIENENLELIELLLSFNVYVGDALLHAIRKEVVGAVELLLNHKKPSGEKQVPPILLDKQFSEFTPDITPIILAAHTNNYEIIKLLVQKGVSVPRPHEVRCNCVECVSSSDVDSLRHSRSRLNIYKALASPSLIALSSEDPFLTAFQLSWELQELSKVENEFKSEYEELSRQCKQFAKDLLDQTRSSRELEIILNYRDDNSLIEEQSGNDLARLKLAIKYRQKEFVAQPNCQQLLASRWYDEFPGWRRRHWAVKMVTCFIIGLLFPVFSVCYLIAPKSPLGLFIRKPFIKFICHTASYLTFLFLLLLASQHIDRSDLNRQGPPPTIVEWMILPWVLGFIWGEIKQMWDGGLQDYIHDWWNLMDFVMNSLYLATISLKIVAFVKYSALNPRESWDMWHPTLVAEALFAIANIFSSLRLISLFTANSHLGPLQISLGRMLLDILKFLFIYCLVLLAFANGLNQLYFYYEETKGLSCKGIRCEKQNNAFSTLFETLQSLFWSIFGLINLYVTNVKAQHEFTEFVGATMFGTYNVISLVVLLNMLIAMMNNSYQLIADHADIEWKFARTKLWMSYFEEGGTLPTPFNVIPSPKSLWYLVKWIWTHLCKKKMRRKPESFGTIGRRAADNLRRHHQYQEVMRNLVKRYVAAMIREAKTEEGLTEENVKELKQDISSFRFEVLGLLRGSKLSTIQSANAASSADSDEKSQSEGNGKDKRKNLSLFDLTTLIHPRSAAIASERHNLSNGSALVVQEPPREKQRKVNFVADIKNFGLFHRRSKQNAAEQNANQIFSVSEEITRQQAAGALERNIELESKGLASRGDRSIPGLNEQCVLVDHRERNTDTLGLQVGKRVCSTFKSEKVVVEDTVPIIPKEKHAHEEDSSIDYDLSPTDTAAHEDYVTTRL

[6] = target: Short transient receptor potential channel 4 (Mus musculus) (UniProt Q9QUQ5); experiment: inhibitors of mouse TRPC4 channel, confirmation, cell-based, second round, Fluo4, HEK293 TRPC4beta/mu-opioid, 1 µM (AID 2637;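 active = calcium signal ratio cut to more than 3 SD under the fully stimulated control mean yet still positive, in both repeats and the primary screen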); settings: Fluo4 calcium flux, DAMGO, at 1 µM; active compounds read high
[7] = target: Short transient receptor potential channel 4 (Mus musculus) (UniProt Q9QUQ5); experiment: TRPC4 positive allosteric modulators, dose response, cell-based, HEK293 TRPC4/mu-opioid, Fluo-4 calcium, EC20 DAMGO (AID 434941;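 active = earlier screen potentiator hit that boosts the TRPC4 ion channel at some dose, with a dose response; inactive = no potentiation, no dose response, or not a prior hit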;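 also: calcium entry triggered by an EC20 dose of DAMGO at the co-expressed mu-opioid receptor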)
[8] = target: Short transient receptor potential channel 4 (Mus musculus) (UniProt Q9QUQ5); experiment: mouse TRPC4 channel inhibitors, dose response, cell-based, HEK293 TRPC4/mu-opioid, Fluo-4 calcium (AID 434942;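 active = primary screen inhibitor hit that blocks the TRPC4 channel at some tested dose, yielding a dose curve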)
[9] = target: Short transient receptor potential channel 6 (Mus musculus) (UniProt Q61143); experiment: inhibition of mouse TRPC6 channel, confirmation, selectivity assay for TRPC4 inhibitor project, cell-based, HEK293, membrane potential dye, duplicate (AID 434948;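 active = active in primary screen and both duplicates, each dropping signal beyond three positive-control SD with fluorescence still positive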); settings: HEK293 TRPC6, membrane potential dye fluorescence, at 10 µM, stimulated with maximal-effect acetylcholine; active compounds read high
Short transient receptor potential channel 6 (Mus musculus), sequence (Q61143 whole entry, looked up): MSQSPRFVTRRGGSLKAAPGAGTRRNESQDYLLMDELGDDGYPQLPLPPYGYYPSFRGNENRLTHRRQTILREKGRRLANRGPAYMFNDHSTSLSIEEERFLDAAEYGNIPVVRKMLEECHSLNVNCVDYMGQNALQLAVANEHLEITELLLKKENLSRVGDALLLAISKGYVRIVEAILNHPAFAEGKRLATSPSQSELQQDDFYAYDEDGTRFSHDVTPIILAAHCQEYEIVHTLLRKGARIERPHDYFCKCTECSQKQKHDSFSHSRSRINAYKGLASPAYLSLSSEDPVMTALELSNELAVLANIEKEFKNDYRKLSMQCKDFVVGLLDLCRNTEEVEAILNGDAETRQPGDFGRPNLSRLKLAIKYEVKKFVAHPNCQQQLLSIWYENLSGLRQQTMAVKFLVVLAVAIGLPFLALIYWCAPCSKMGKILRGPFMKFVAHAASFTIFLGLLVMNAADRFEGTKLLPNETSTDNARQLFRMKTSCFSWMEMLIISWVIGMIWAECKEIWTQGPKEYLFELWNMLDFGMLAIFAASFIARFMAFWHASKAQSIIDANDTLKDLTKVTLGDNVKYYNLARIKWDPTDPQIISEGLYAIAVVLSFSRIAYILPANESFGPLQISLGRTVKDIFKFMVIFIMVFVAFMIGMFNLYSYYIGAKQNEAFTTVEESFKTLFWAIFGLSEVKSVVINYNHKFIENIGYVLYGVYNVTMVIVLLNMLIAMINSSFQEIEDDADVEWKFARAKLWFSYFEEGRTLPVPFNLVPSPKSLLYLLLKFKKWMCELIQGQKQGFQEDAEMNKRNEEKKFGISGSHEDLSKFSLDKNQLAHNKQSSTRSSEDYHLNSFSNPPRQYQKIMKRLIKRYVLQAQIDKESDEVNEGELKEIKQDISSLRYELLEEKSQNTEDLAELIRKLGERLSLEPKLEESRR

[10] = target: Short transient receptor potential channel 6 (Mus musculus) (UniProt Q61143); experiment: activation of mouse TRPC6 channel, confirmation, selectivity assay for TRPC4 activator project, cell-based, HEK293, membrane potential dye, duplicate (AID 434950;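 active = membrane potential signal rise above negative control mean plus 3 SD in both duplicates, also active in the earlier TRPC4 screen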;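 as to activation: 0% = buffer only wells and 100% = acetylcholine maximal-effect wells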); settings: HEK293 TRPC6, membrane potential fluorescence, at 10 µM; active compounds read high
[11] = target: Short transient receptor potential channel 6 (Mus musculus) (UniProt Q61143); experiment: TRPC6 potentiation by TRPC4 potentiator hits, confirmation, selectivity assay for TRPC4 potentiator project, HEK293 cells, membrane potential dye, duplicate (AID 434952;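 active = compound raising the membrane signal above positive-control mean plus 3 SD in both repeats, and a primary screen hit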); settings: HEK293 TRPC6, membrane potential dye fluorescence, at 10 µM, maximal acetylcholine added after compound; active compounds read high
[12] = target: Short transient receptor potential channel 4 (Mus musculus) (UniProt Q9QUQ5); experiment: calcium flux activators in TRPC4/5HT1a cells, counter-screen for TRPC4 activator project, cell-based, second counter screen, HEK293 TRPC4/5HT1a, Fluo-4 (AID 434977;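 active = calcium signal rise above buffer-control mean plus 5 SD in both duplicates, and also a hit in the primary screen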;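 as to activation: plate controls were assay buffer for no effect and maximal serotonin response for full effect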); settings: Fluo-4 calcium flux, at 10 µM; active compounds read high
[13] = calcium flux inhibitors in TRPC4/5HT1a cells, confirmation, counter-screen for TRPC4 inhibitor project, cell-based, second counter screen, HEK293 TRPC4/5HT1a, Fluo-4 (AID 434978;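 active = primary screen active whose calcium signal fell more than 3 SD beyond the full-serotonin control mean in both duplicate plates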;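 as to outcome: serotonin given first at submaximal then at maximal dose after compound preincubation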); settings: Fluo-4 calcium flux, at 10 µM, serotonin added to trigger calcium flux; active compounds read high
[14] = tested on: TRPC4 (mouse), co-expressed with 5HT1a in HEK293; experiment: calcium flux potentiators in TRPC4/5HT1a cells, confirmation, counter-screen for TRPC4 potentiator project, cell-based, second counter screen, HEK293 TRPC4/5HT1a, Fluo-4 (AID 434979;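 active = signal rise over 3 SD above mean of control wells given weak agonist, in both repeats and first screen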); settings: Fluo-4 calcium flux, at 10 µM, serotonin added at its EC20 dose; active compounds read high
[15] = calcium flux activation in mu-opioid HEK293 cells, confirmation, counter-screen for TRPC4 activator project, cell-based, HEK293 mu-opioid receptor line (AID 449723); settings: Fluo-4 calcium fluorescence, at 10 µM; active compounds read high;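 also: counter screen cells carry the mu-opioid receptor alone and lack TRPC4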
[16] = calcium flux enhancement in mu-opioid HEK293 cells, confirmation, counter-screen for TRPC4 allosteric potentiator project, cell-based, HEK293 mu-opioid receptor line (AID 449724;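 active = calcium signal rise more than 3 SD above the low-dose agonist control mean, in both duplicate plates and the primary screen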); settings: Fluo-4 calcium flux, at 10 µM, compound added before EC20 DAMGO stimulus; active compounds read high
[17] = thallium flux activation in parental CHO cells, counter-screen for KCNQ1 potentiator project (AID 493006;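 active = duplicate-averaged activation above buffer control mean plus 5 SD of those controls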;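 also: fluorescence ratio of max minus min over baseline after K+ and Tl+ depolarization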); settings: parental CHO-K1 cells, FluxOR thallium flux, at 10 µM; active compounds read high
[18] = target: Potassium voltage-gated channel subfamily KQT member 1 (Homo sapiens) (UniProt P51787); experiment: KCNQ1 potassium channel potentiators, confirmation, FluxOR thallium flux, CHO cells, duplicates (AID 493007;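 active = potentiation averaged over duplicate wells exceeding buffer-only control mean by more than 3 SD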;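 also: 0% = buffer-only wells and 100% = R-L3 activator control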); settings: KCNQ1 cell line, FluxOR thallium flux fluorescence, at 10 µM; active compounds read high, % of reference activator effect, buffer zero
Potassium voltage-gated channel subfamily KQT member 1 (Homo sapiens), sequence (P51787 whole entry, looked up): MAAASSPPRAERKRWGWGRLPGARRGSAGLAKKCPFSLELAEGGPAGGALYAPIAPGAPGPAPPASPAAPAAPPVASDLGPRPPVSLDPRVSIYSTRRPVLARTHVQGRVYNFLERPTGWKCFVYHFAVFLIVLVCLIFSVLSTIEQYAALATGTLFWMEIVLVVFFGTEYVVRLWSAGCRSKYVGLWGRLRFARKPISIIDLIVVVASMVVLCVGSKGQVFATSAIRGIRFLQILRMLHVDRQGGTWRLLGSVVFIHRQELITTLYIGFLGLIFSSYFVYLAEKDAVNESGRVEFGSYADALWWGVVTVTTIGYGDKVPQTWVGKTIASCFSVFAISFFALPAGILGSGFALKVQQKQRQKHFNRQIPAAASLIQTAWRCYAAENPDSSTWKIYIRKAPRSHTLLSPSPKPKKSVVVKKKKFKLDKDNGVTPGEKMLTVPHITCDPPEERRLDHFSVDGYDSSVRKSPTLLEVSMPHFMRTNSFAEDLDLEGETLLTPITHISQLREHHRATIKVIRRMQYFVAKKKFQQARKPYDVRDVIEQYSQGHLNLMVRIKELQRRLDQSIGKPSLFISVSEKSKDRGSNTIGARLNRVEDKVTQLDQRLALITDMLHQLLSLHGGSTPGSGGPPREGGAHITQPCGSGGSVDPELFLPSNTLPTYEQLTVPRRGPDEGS

[19] = target: Potassium voltage-gated channel subfamily KQT member 2 (Rattus norvegicus) (UniProt O88943); experiment: rat KCNQ2 channel potentiation, selectivity assay for KCNQ1 potentiator project, KCNQ2-CHO-K1 cells (AID 493009;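 active = mean duplicate potentiation above the buffer control mean plus 5 SD of buffer wells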;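 also: assay conditions were tuned for KCNQ1 rather than KCNQ2 modulators; signal is max minus min fluorescence divided by baseline after thallium stimulus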); settings: FluxOR thallium flux fluorescence, at 10 µM; active compounds read high, scaled: buffer 0, activator control 100
Potassium voltage-gated channel subfamily KQT member 2 (Rattus norvegicus), sequence (O88943 whole entry, looked up): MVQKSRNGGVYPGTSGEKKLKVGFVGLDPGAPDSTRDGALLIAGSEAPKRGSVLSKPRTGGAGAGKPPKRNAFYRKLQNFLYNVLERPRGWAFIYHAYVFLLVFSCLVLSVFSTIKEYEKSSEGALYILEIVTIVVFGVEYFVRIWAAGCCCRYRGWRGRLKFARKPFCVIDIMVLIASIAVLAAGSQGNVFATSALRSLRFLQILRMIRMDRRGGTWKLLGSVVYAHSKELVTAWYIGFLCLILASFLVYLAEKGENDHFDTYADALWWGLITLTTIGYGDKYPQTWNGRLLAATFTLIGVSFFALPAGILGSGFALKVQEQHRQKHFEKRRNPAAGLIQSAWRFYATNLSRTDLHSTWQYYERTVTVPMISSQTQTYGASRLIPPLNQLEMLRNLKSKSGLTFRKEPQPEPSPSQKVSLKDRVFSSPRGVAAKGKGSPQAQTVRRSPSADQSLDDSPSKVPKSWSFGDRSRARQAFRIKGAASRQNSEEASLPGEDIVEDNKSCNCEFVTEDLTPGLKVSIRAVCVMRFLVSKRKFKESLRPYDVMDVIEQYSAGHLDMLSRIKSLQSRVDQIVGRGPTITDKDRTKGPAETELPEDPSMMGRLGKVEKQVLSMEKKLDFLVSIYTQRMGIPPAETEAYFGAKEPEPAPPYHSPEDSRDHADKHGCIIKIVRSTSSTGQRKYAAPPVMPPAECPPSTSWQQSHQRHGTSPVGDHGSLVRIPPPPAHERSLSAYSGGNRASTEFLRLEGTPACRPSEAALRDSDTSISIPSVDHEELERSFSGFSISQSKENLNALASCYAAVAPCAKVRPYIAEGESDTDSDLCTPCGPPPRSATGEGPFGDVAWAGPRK

[20] = target: Potassium voltage-gated channel subfamily KQT member 1 (Homo sapiens) (UniProt P51787); experiment: KCNQ1 channel current potentiators, confirmation, orthogonal assay for KCNQ1 potentiator project, IonWorks patch clamp, KCNQ1-CHO cells (AID 493184;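 active = current rise at least 3 SD above the untreated control mean in each of two repeat wells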;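 as to current potentiation: percent change of the same well's current before compound addition so 0% = no change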); settings: automated patch clamp current, at 10 µM; active compounds read high

COc1ccccc1N1CCN(C(c2cccs2)C(C)NC(=O)c2cccs2)CC1 (configuration not stated)
inactive: outcome [1] | outcome [2] | outcome [3] | outcome [4] | outcome [5] | outcome [6] | outcome [7] | outcome [8] | outcome [9] | outcome [11] | outcome [12] | outcome [13] | outcome [14] | outcome [15] | outcome [16]
active: activation [10] 23.5%

CCCOc1ccc(C(=O)NNC(=S)NC(=O)c2cccs2)cc1
active: activation [1] 104% | activation [12] 71.2% | activation [15] 22.6% | activation [17] 139% | potentiation [18] 135% | potentiation [19] 275%
inactive: outcome [2] | outcome [3] | outcome [4] | outcome [5] | outcome [6] | outcome [7] | outcome [8] | outcome [9] | outcome [10] | outcome [11] | outcome [13] | outcome [14] | outcome [16] | outcome [20]

CCOc1ccccc1CN1CCNC(=O)C1CC(=O)NCCc1ccccn1 (configuration not stated)
active: activation [10] 23.5% | activation [12] 17.3%
inactive: outcome [1] | outcome [2] | outcome [3] | outcome [4] | outcome [5] | outcome [6] | outcome [7] | outcome [8] | outcome [9] | outcome [11] | outcome [13] | outcome [14] | outcome [15] | outcome [16]

COc1ccccc1C(=O)NNC(=S)NC(=O)c1sc2ccccc2c1Cl
active: activation [10] 30.5% | activation [12] 14.7% | inhibition [13] 38.3% | activation [17] 278% | potentiation [18] 150% | potentiation [19] 287%
inactive: outcome [1] | outcome [2] | outcome [3] | outcome [4] | outcome [5] | outcome [6] | outcome [7] | outcome [8] | outcome [9] | outcome [11] | outcome [14] | outcome [15] | outcome [16] | outcome [20]

Cc1cccc(C(=O)NC(=S)NNC(=O)c2cccs2)c1
active: activation [1] 226% | activation [10] 34.5% | activation [12] 125% | activation [15] 67.1% | activation [17] 142% | potentiation [18] 75% | potentiation [19] 210% | current potentiation [20] 22.2%
inactive: outcome [2] | outcome [3] | outcome [4] | outcome [5] | outcome [6] | outcome [7] | outcome [8] | outcome [9] | outcome [11] | outcome [13] | outcome [14] | outcome [16]

O=C(O)c1ccc(-c2ccc(/C=c3/sc4nc5ccccc5n4c3=O)o2)cc1Cl
active: potentiation [4] 10% | activation [10] 218% | potentiation, percent of control [11] 166% | activation [12] 46.3% | activation [15] 40.9%
inactive: outcome [1] | outcome [2] | outcome [3] | outcome [5] | outcome [6] | outcome [7] | outcome [8] | outcome [9] | outcome [13] | outcome [14] | outcome [16]

CCCOc1ccc(C(=O)NNC(=S)NC(=O)c2ccco2)cc1
inactive: outcome [2] | outcome [3] | outcome [4] | outcome [5] | outcome [6] | outcome [7] | outcome [8] | outcome [9] | outcome [11] | outcome [13] | outcome [14] | outcome [16] | outcome [20]
active: activation [1] 223% | activation [10] 38.5% | activation [12] 143% | activation [15] 61.8% | activation [17] 195% | potentiation [18] 212% | potentiation [19] 340%

CCCc1ccc(OCC(=O)NNC(=S)NC(=O)c2ccco2)cc1
active: activation [12] 46.5% | activation [17] 164% | potentiation [18] 79.5% | potentiation [19] 216%
inactive: outcome [1] | outcome [2] | outcome [3] | outcome [4] | outcome [5] | outcome [6] | outcome [7] | outcome [8] | outcome [9] | outcome [10] | outcome [11] | outcome [13] | outcome [14] | outcome [15] | outcome [16] | outcome [20]

CC(C)(C)c1cc(CCC(=O)NNC(=S)NC(=O)c2ccccc2)cc(C(C)(C)C)c1O
active: activation [1] 150% | activation [12] 92% | activation [15] 41.2% | activation [17] 188% | potentiation [18] 61% | potentiation [19] 185%
inactive: outcome [2] | outcome [3] | outcome [4] | outcome [5] | outcome [6] | outcome [7] | outcome [8] | outcome [9] | outcome [10] | outcome [11] | outcome [13] | outcome [14] | outcome [16] | outcome [20]

CCc1cccc(CC)c1NC(=S)NCC(c1cccnc1)N(C)C (configuration not stated)
active: activation [1] 79% | activation [2] 67% | activation [10] 46%
inactive: outcome [3] | outcome [4] | outcome [5] | outcome [6] | outcome [7] | outcome [8] | outcome [9] | outcome [11] | outcome [12] | outcome [13] | outcome [14] | outcome [15] | outcome [16]

COC(=O)C1=C(C)N(Cc2ccccc2)C(=NCCc2ccccn2)N[C@H]1c1cccc(F)c1
inactive: outcome [2] | outcome [3] | outcome [4] | outcome [5] | outcome [6] | outcome [7] | outcome [8] | outcome [9] | outcome [11] | outcome [13] | outcome [14] | outcome [15] | outcome [16]
active: activation [1] 109% | activation [10] 77% | activation [12] 44.2%

Cc1ccc(C2(O)CN(c3ccccc3C)C3=[N+]2CCS3)cc1 (configuration not stated)
inactive: outcome [3] | outcome [4] | outcome [5] | outcome [6] | outcome [7] | outcome [8] | outcome [9] | outcome [11] | outcome [12] | outcome [13] | outcome [14] | outcome [15] | outcome [16]
active: activation [1] 87% | activation [2] 76% | activation [10] 43.5%

Fc1ccc(C(c2nnnn2Cc2cccs2)N2CCN(C3CCCCC3)CC2)cc1 (configuration not stated)
inactive: outcome [3] | outcome [4] | outcome [5] | outcome [6] | outcome [7] | outcome [8] | outcome [9] | outcome [11] | outcome [13] | outcome [14] | outcome [15] | outcome [16]
active: activation [1] 251% | activation [2] 67% | activation [10] 60.5% | activation [12] 22.7%
